Out of some 1,700 compounds screened, about 150 (8.8%) were called active. Roughly 19% stayed inconclusive and do not appear here.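 How the source made its calls: active means fluorescence change differing from the plate's solvent-only control wells at 99.7% confidence in both duplicates, whether higher or lower; inconclusive means differs from solvent controls in only one of two duplicates; inactive means the rest.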 Only a sample is shown.
The compounds below were run against Muscarinic acetylcholine receptor M4 (Rattus norvegicus) (UniProt P08485) (assay: rat M4 muscarinic receptor activation – cell-based, agonist mode, counter-screen for M1 allosteric modulator project, confirmation (AID 1741)). Conditions: CHO M4/Gqi5 cells, Fluo-4 calcium fluorescence, at 10 µM, actives lie on both sides.
Sequence of Muscarinic acetylcholine receptor M4 (Rattus norvegicus) (P08485 whole entry, looked up): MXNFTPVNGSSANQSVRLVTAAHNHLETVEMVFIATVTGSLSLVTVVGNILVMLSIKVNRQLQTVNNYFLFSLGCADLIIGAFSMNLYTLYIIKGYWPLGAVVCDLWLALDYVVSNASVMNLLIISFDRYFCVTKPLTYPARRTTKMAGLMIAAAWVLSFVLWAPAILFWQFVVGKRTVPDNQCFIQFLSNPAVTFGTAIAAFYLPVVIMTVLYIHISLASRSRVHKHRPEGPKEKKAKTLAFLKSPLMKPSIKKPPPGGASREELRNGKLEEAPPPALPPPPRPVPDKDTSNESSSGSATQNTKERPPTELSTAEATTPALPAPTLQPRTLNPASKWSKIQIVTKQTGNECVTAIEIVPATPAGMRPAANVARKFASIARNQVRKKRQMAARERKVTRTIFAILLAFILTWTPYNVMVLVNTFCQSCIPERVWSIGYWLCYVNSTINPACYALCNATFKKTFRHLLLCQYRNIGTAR

| Compound | fluorescence change (max-min) |
| --- | --- |
| CCOc1ccc2[nH]c(=O)c(CN(Cc3nnnn3Cc3ccccc3)CC3CCCO3)cc2c1 (stereo unspecified) | -7.46 (inactive) |
| COc1ccc(C(C(O)C(=O)c2c[nH]c3ccccc23)N2CCN(c3ccccc3)CC2)cc1 (stereo unspecified) | -6.79 (inactive) |
| Cc1ccc(S(=O)(=O)Nc2ccc3ncccc3c2)cc1 | -7.21 (inactive) |
| CCOc1ccc(NC(=O)N2CC=C(n3c(=O)[nH]c4ccccc43)CC2)cc1 | -26.4 (inactive) |
| CC(C[N+](C)(C)C)OC(N)=O (stereo unspecified) | 11.8 (inactive) |
| COc1ccc2nc(N3CCCC(O)C3)c(C#N)cc2c1 (stereo unspecified) | 176 (active) |
| CCOc1ccc2nc(N3CCCN(C(=O)Nc4ccccc4C)CC3)c(C#N)cc2c1 | 246 (active) |
| COc1ccccc1NC(=O)CSc1nnc(Cn2nnc(-c3ccccc3)n2)n1-c1ccccc1 | -51.1 (inactive) |
| O=C1c2ccccc2-c2ncnc3c(N4CCOCC4)cc(N4CCOCC4)c1c23 | -22.7 (inactive) |
| CCN(CC)c1ccc2cc(C(=O)O)c(=O)oc2c1 | 137 (inactive) |
| Fc1ccc2[nH]c3c(N4CCSCC4)ncnc3c2c1 | -68.8 (inactive) |
| O=C(O)c1ccc(COCC(F)(F)F)cc1 | -14 (inactive) |
| O=C(NCCC1=CCCCC1)C1CCN(Cc2cnn(-c3ccccc3)c2-n2cccc2)CC1 | -67.1 (inactive) |
| O=C(c1ccccc1)c1ccc(OC(=O)N2CCCC2)cc1 | -25.9 (inactive) |
| CC(=O)Nc1ccc(NC(=O)CN2CCCC(C)C2)c(Cl)c1 (stereo unspecified) | -37.2 (inactive) |
| COc1ccc(CCNC(=O)C2CCN(c3nn4c(=O)cc(C)nc4s3)CC2)cc1OC | -40 (inactive) |
| CCCOc1ccccc1C1CC(=O)Nc2cc3c(cc21)OCO3 (stereo unspecified) | -71.7 (inactive) |
| Cn1c(C(=O)NCCc2ccsc2)cc2c(=O)n(C)c3ccccc3c21 | -42.5 (inactive) |
| O=C(NCCc1ccc2c(c1)OCCO2)c1cc2ccccc2o1 | -9.99 (inactive) |
| Cc1nn2c(c1-c1ccccc1)N=C(c1ccco1)CC2c1ccccc1 (stereo unspecified) | 5.67 (inactive) |
| CC(=O)OC(C)C[N+](C)(C)C (stereo unspecified) | 146 (active) |
| COCCNC(=O)C(c1ccc(C)o1)N(Cc1cccs1)C(=O)c1snc(C(N)=O)c1N (stereo unspecified) | -6.44 (inactive) |

| Compound | fluorescence change (max-min) |
| --- | --- |
| Cc1nc2ccccc2c2oc(C(=O)NCC3CCCO3)cc12 (stereo unspecified) | -66.7 (inactive) |
| Cc1cc(NC(=O)COc2ccc(Cl)cc2Cl)n(CCC#N)n1 | -13.8 (inactive) |
| N#CC1=C(N)Oc2c(sc3ccccc23)C1c1ccco1 (stereo unspecified) | 50 (inactive) |
| CCOc1cc(-c2nc3cc(C)ccn3c2NCC2CCCO2)ccc1O (stereo unspecified) | -60.7 (inactive) |
| CCCN1CC=C2C(C#N)=C(N)C(C#N)(C#N)C(c3cc(OC)ccc3OC)C2C1 (stereo unspecified) | 84.1 (inactive) |
| Nc1ccc(SCCN2C(=O)c3ccccc3C2=O)cc1 | -77.3 (inactive) |
| CC1CCCC(C)N1C(=O)CN1CCN(c2nc(-c3ccc(F)cc3)cs2)CC1 (stereo unspecified) | -9.73 (inactive) |
| O=C(Nc1cccc(NC(=O)N2CCN(c3ccccc3)CC2)c1)N1CCN(c2ccccc2)CC1 | -12.4 (inactive) |
| CCOC(=O)C1CCCN(C(=O)c2ccc(CS(=O)(=O)c3ccc(Br)cc3)o2)C1 (stereo unspecified) | -59.9 (inactive) |
| CCOc1nc(-c2ccc(OC)cc2)ccc1-c1noc(-c2cc(OC)c(OC)c(OC)c2)n1 | 18.4 (inactive) |
| O=C(CSCc1cccs1)N1CCCC1 | -76.4 (inactive) |
| Cc1nc(CNS(=O)(=O)c2ccc(Oc3ccccc3)cc2)cs1 | 2.92 (inactive) |
| CC(C)OCCCNc1ncnc2c1[nH]c1ccc(F)cc12 | -4.51 (inactive) |
| c1ccc2c(c1)OCC(CNc1ncnc3nc[nH]c13)O2 (stereo unspecified) | 1130 (active) |
| COc1ccc(Nc2oc(-c3ccccc3Cl)nc2C#N)cc1 | -74.3 (inactive) |
| O=C(Nc1nc(-c2ccc3c(c2)OCO3)cs1)c1ccncc1 | -52 (inactive) |
| COc1ccc(NC(=O)C2CCCN(S(=O)(=O)c3cccc4cccnc34)C2)cc1OC (stereo unspecified) | -56.1 (inactive) |
| COc1cc(C(=O)Nc2oc(-c3ccccc3)c(-c3ccccc3)c2C#N)cc(OC)c1OC | -47.4 (inactive) |
| COc1ccccc1N1CCN(C(=O)c2c(-c3c(Cl)cccc3Cl)noc2C)CC1 | -27 (inactive) |
| COc1ncnc2c1N=C1CC(C)(C)CC(N)=C1S2 | 136 (active) |
| COc1ccccc1NC1=NC(c2ccc(Cl)cc2)N=C(N)N1 (stereo unspecified) | -38.9 (inactive) |
| CCOc1cc(N2CCOCC2)c(OCC)cc1NC(=O)COc1cccc2cccnc12 | -39.2 (inactive) |

| Compound | fluorescence change (max-min) |
| --- | --- |
| c1n[nH]c(NCc2ccc3c(c2)OCO3)n1 | -28.2 (inactive) |
| Cc1ccc2oc(=O)c3cnn(CC(=O)N4CCN(c5ccccn5)CC4)c3c2c1 | -22 (inactive) |
| CCn1c(NCCc2ccc(OC)c(OC)c2)nc2c1c(=O)n(C)c(=O)n2C | -47.9 (inactive) |
| CC(NC(=O)CSc1nc2c(cc1C#N)CN(C)CC2)c1ccccc1 (stereo unspecified) | -18.9 (inactive) |
| COc1cccc(-n2cc3c(c2-c2ccccc2)c(=O)n(C)c(=O)n3C)c1 | -42.2 (inactive) |
| COc1ccc(N(CC(=O)NC(C)(C)C)C(=O)c2ccco2)cc1 | -53.4 (inactive) |
| COC(=O)c1ccc(CSc2nc3ccccc3c(=O)n2-c2cccc(OC)c2)o1 | -28.9 (inactive) |
| COc1ccc(N(C(=O)c2cccnc2)S(=O)(=O)c2ccc3c(c2)n(C)c(=O)n3C)cc1 | -59.4 (inactive) |
| FC(F)(F)COc1nc(N2CCCCC2)nc(N2CCNCC2)n1 | -26.5 (inactive) |
| CN1C(=O)c2ccc(NC(=O)c3c(F)c(F)c(F)c(F)c3F)cc2C1=O | -27.8 (inactive) |
| CC(C)(C)c1cc(CN2CCN(CCC#N)CC2)cc(C(C)(C)C)c1O | -27.3 (inactive) |
| COc1ccc2[nH]c(=O)c(CN(CC3CCCO3)C(=O)Nc3ccccc3)cc2c1 (stereo unspecified) | -53.6 (inactive) |
| CCN=C1SC(CC(=O)Nc2ccc(C)cc2)C(=O)N1CC (stereo unspecified) | -71.4 (active) |
| Cc1cc2cc(CN(Cc3cccs3)Cc3nnnn3CC3CCCO3)c(=O)[nH]c2cc1C (stereo unspecified) | -27 (inactive) |
| COc1ccccc1N1CCN(C(=O)c2cn(-c3ccccc3)nc2-c2cccnc2)CC1 | -73.3 (inactive) |
| O=C(Nc1cccc(-c2nnc(-c3ccccc3)o2)c1)C1CCCO1 (stereo unspecified) | -67.5 (inactive) |
| O=C(CSc1nnc(-c2ccco2)n1Cc1ccccc1)NC(=O)NCc1ccco1 | -23.1 (inactive) |
| COc1cccc2c(C)c(C(=O)O)[nH]c12 | -9.04 (inactive) |
| COc1ccc(C2C(C(=O)N3CCN(c4ccc(OC)cc4)CC3)c3ccccc3C(=O)N2C)cc1 (stereo unspecified) | -57.8 (inactive) |
| C(=N\n1cnnc1)/c1cccnc1 | -25.3 (inactive) |
| CCOC(=O)c1cc2n(c1N)-c1ccccc1C2=O | 2020 (active) |
| O=C(Cn1cc(C(=O)c2cccs2)c2ccccc21)NCc1cccs1 | -25 (inactive) |

Reference: PubChem BioAssay AID1741 (Vanderbilt High Throughput Screening Facility, 2009)
